Among all 5,500 compounds or so, about 2,000 (36%) were called active. Another 18% or so got no clear call; they are omitted. Rule as the data show it: active = normalized growth mostly below about 0.91 (no sharp cut-off); inconclusive = no clear call, values can overlap the other calls; inactive = mostly above about 0.92. The list shows a part of the results.
Assay: chemical genetic growth profiling, strain panel (AID 1159580);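 also: tested at 20 µM; growth read once vehicle control cultures reached saturation at 30 °C; 1 = growth at the plate median or of vehicle wells; lower values mean less growth of the strain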
Conditions: growth OD

Measured: normalized growth

CNC(=O)CSP(=S)(OC)OC
inactive: S. cerevisiae deletion strains, locus YJR075W, strain HOC1, stronger effect = lower value 1.02 | S. cerevisiae deletion strains, locus YKL009W, strain mrt4, stronger effect = lower value 1 | S. cerevisiae deletion strains, locus YKL068W, stronger effect = lower value 1.01 | S. cerevisiae deletion strains, locus YKL085W, strain MDH1 (second series), stronger effect = lower value 1.01 | S. cerevisiae deletion strains, locus YKL085W, strain MDH1, stronger effect = lower value 1.01 | S. cerevisiae deletion strains, locus YKL160W, strain elf1, stronger effect = lower value 1.01 | S. cerevisiae deletion strains, locus YKL190W, strain CNB1, stronger effect = lower value 0.979 | S. cerevisiae deletion strains, locus YKR001C, strain vps1, stronger effect = lower value 1.02 | S. cerevisiae deletion strains, locus YKR026C, strain gcn3, stronger effect = lower value 1.01 | S. cerevisiae deletion strains, locus YKR091W, strain srl3, stronger effect = lower value 1.02 | S. cerevisiae deletion strains, locus YLL001W, strain dnm1, stronger effect = lower value 1.01 | S. cerevisiae deletion strains, locus YLL026W, stronger effect = lower value 1.02 | S. cerevisiae deletion strains, locus YLL041C, strain sdh2, stronger effect = lower value 1.03 | S. cerevisiae deletion strains, locus YLR027C, strain aat2, stronger effect = lower value 1.01 | S. cerevisiae deletion strains, locus YLR039C, strain RIC1, stronger effect = lower value 0.993 | S. cerevisiae deletion strains, locus YLR058C, strain SHM2, stronger effect = lower value 1.01 | S. cerevisiae deletion strains, locus YLR102C, strain apc9, stronger effect = lower value 1.02 | S. cerevisiae deletion strains, locus YLR113W, strain HOG1, stronger effect = lower value 0.997 | S. cerevisiae deletion strains, locus YLR221C, strain rsa3, stronger effect = lower value 1.03 | S. cerevisiae deletion strains, locus YLR258W, strain gsy2, stronger effect = lower value 1.03 | S. cerevisiae deletion strains, locus YLR262C, strain YPT6 (second series), stronger effect = lower value 1.05 | S. cerevisiae deletion strains, locus YLR262C, strain YPT6, stronger effect = lower value 0.999 | S. cerevisiae deletion strains, locus YLR268W, strain sec22, stronger effect = lower value 1.01 | S. cerevisiae deletion strains, locus YLR320W, strain mms22, stronger effect = lower value 1.02 | S. cerevisiae deletion strains, locus YLR330W, strain CHS5, stronger effect = lower value 1.01 | S. cerevisiae deletion strains, locus YLR342W, strain FKS1 (second series), stronger effect = lower value 1.04 | S. cerevisiae deletion strains, locus YLR342W, strain FKS1, stronger effect = lower value 1.02 | S. cerevisiae deletion strains, locus YLR357W, strain rsc2, stronger effect = lower value 0.986 | S. cerevisiae deletion strains, locus YLR370C, strain arc18, stronger effect = lower value 1.03 | S. cerevisiae deletion strains, locus YLR371W, strain rom2, stronger effect = lower value 1.02 | S. cerevisiae deletion strains, locus YLR384C, strain iki3, stronger effect = lower value 1.04 | S. cerevisiae deletion strains, locus YLR418C, strain cdc73, stronger effect = lower value 1.01 | S. cerevisiae deletion strains, locus YML016C, strain PPZ1, stronger effect = lower value 1 | S. cerevisiae deletion strains, locus YML032C, strain rad52, stronger effect = lower value 1.03 | S. cerevisiae deletion strains, locus YML120C, strain ndi1, stronger effect = lower value 1.02 | S. cerevisiae deletion strains, locus YML124C, strain tub3, stronger effect = lower value 1.02 | S. cerevisiae deletion strains, locus YMR058W, strain fet3, stronger effect = lower value 1.01 | S. cerevisiae deletion strains, locus YMR078C, strain ctf18, stronger effect = lower value 1.02 | S. cerevisiae deletion strains, locus YMR125W, strain sto1, stronger effect = lower value 1.02 | S. cerevisiae deletion strains, locus YMR129W, stronger effect = lower value 1.01 | S. cerevisiae deletion strains, locus YMR205C, strain PFK2, stronger effect = lower value 1.01 | S. cerevisiae deletion strains, locus YMR223W, strain ubp8, stronger effect = lower value 1.02 | S. cerevisiae deletion strains, locus YMR231W, strain pep5, stronger effect = lower value 1.01 | S. cerevisiae deletion strains, locus YMR263W, strain SAP30, stronger effect = lower value 1.02 | S. cerevisiae deletion strains, locus YMR307W, strain GAS1, stronger effect = lower value 1.03 | S. cerevisiae deletion strains, locus YNL067W, strain RPL9B, stronger effect = lower value 1.01 | S. cerevisiae deletion strains, locus YNL071W, strain lat1, stronger effect = lower value 1 | S. cerevisiae deletion strains, locus YNL128W, strain TEP1, stronger effect = lower value 1.01 | S. cerevisiae deletion strains, locus YNL153C, strain GIM3, stronger effect = lower value 1.01 | S. cerevisiae deletion strains, locus YNL183C, strain NPR1, stronger effect = lower value 0.982 | S. cerevisiae deletion strains, locus YNL209W, strain ssb2, stronger effect = lower value 0.999 | S. cerevisiae deletion strains, locus YNL233W, strain BNI4, stronger effect = lower value 0.991 | S. cerevisiae deletion strains, locus YNL248C, strain rpa49, stronger effect = lower value 1.02 | S. cerevisiae deletion strains, locus YNL250W, strain rad50, stronger effect = lower value 1.02 | S. cerevisiae deletion strains, locus YNL271C, strain bni1, stronger effect = lower value 1.02 | S. cerevisiae deletion strains, locus YNL298W, strain CLA4, stronger effect = lower value 1.02 | S. cerevisiae deletion strains, locus YNL307C, strain MCK1, stronger effect = lower value 1.04 | S. cerevisiae deletion strains, locus YNL322C, strain KRE1 (second series), stronger effect = lower value 1 | S. cerevisiae deletion strains, locus YNL322C, strain KRE1, stronger effect = lower value 1.01 | S. cerevisiae deletion strains, locus YNR049C, strain mso1, stronger effect = lower value 1.02 | S. cerevisiae deletion strains, locus YNR052C, strain pop2, stronger effect = lower value 1.02 | S. cerevisiae deletion strains, locus YOL006C, strain TOP1, stronger effect = lower value 1.05 | S. cerevisiae deletion strains, locus YOL012C, strain htz1 1.12 | S. cerevisiae deletion strains, locus YOL147C, strain pex11, stronger effect = lower value 1.01 | S. cerevisiae deletion strains, locus YOR001W, strain rrp6, stronger effect = lower value 1.02 | S. cerevisiae deletion strains, locus YOR061W, strain CKA2, stronger effect = lower value 1.01 | S. cerevisiae deletion strains, locus YOR069W, strain VPS5, stronger effect = lower value 1 | S. cerevisiae deletion strains, locus YOR070C, strain gyp1, stronger effect = lower value 1.02 | S. cerevisiae deletion strains, locus YOR080W, strain dia2, stronger effect = lower value 1.02 | S. cerevisiae deletion strains, locus YOR083W, strain WHI5, stronger effect = lower value 1.01 | S. cerevisiae deletion strains, locus YOR106W, strain vam3, stronger effect = lower value 1.01 | S. cerevisiae deletion strains, locus YOR136W, strain idh2, stronger effect = lower value 1.01 | S. cerevisiae deletion strains, locus YOR144C, strain elg1, stronger effect = lower value 1.02 | S. cerevisiae deletion strains, locus YOR184W, strain ser1, stronger effect = lower value 1.04 | S. cerevisiae deletion strains, locus YOR231W, strain MKK1, stronger effect = lower value 1.04 | S. cerevisiae deletion strains, locus YOR265W, strain rbl2, stronger effect = lower value 1.03 | S. cerevisiae deletion strains, locus YOR270C, strain vph1, stronger effect = lower value 1.05 | S. cerevisiae deletion strains, locus YOR290C, strain snf2, stronger effect = lower value 1.03 | S. cerevisiae deletion strains, locus YOR316C, strain cot1, stronger effect = lower value 1.03 | S. cerevisiae deletion strains, locus YPL051W, strain arl3, stronger effect = lower value 1.01 | S. cerevisiae deletion strains, locus YPL055C, strain LGE1, stronger effect = lower value 1 | S. cerevisiae deletion strains, locus YPL078C, strain atp4, stronger effect = lower value 1.01 | S. cerevisiae deletion strains, locus YPL106C, strain sse1, stronger effect = lower value 1 | S. cerevisiae deletion strains, locus YPL240C, strain hsp82, stronger effect = lower value 1.02 | S. cerevisiae deletion strains, locus YPL241C, strain CIN2, stronger effect = lower value 1.02 | S. cerevisiae deletion strains, locus YPL256C, strain CLN2, stronger effect = lower value 1.05 | S. cerevisiae deletion strains, locus YPR119W, strain clb2, stronger effect = lower value 1.02 | S. cerevisiae deletion strains, locus YPR141C, strain kar3, stronger effect = lower value 1.02 | S. cerevisiae deletion strains, locus YPR163C, strain tif3, stronger effect = lower value 1.02 | S. cerevisiae deletion strains, locus YPR167C, strain met16, stronger effect = lower value 1.02 | S. cerevisiae deletion strains, strain wtn01, stronger effect = lower value 1.02 | S. cerevisiae strains, strain wild type, stronger effect = lower value 1.02

— PubChem BioAssay AID1159580 (chemical genetic matrix, 2015)
